Screening data: PubChem, National Center for Advancing Translational Sciences (NCATS)
KB-V1 cytotox – kills drug-selected multidrug resistant KB-V1 cells; KB-V1 MDR cells viability, CellTiter-Glo, 72 h; AID 1347076; Potency, µM (doses to about 46.1 µM), actives largely listed as cytotoxic; hit rate 3.4% among 400,000; also: % is scaled to controls: 0 for no effect and ±100 for the full control effect; nearly all actives have a fitted effect of over 60% in size
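Compound-treated KB-V1 multidrug-resistant cells, 72 h, 37 degrees C; viability by CellTiter-Glo. Fitted qHTS curves give the values.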
SW480 rerep – DNA re-replication induction in SW480 cells; SW480 DNA re-replication, Hoechst DNA content imaging, 48 h; Potency, µM (doses to about 46.1 µM), inactives show at the top dose re-replication activation, usual class: activators; hit rate 1.8% among 340,000; AID 624297; also: % of control where 0% means no effect; nearly all actives have a fitted effect of over 55% in size
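Quantitative HTS format with DMSO vehicle controls; 48 hr drug incubation at 37 C, then 40 min Hoechst staining and scanning imager measurement at 405 nm excitation.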
PINK1 expr mod – PINK1 expression modulation. PINK1 immunofluorescence, high-content cytometry, 24 h. Potency, µM (series often up to 76.6 µM), for the others: at the highest dose activation (PINK1 increase), hits mostly activators. hit rate 0.2% among 410,000. AID 624263; active = well fitted activation curve with a large enough effect; inconclusive = small, poorly fitted or top-dose-only effect; cell line not stated here; also: % of control where 0% means no effect; nearly all actives have a fitted effect of over 65% in size
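Decision-based qHTS: stable cells, 24 h exposure to five compound concentrations, CCCP as control. Fixed cells stained for PINK1 plus nuclear, mitochondrial and cell markers, cytometer read.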
KB-3-1 cytotox – kills parental KB-3-1 adenocarcinoma cells; hit rate 1.4% among 400,000; AID 1347075; KB-3-1 viability, CellTiter-Glo ATP luminescence, 72 h; Potency, µM (series often up to 46.1 µM), actives largely listed as cytotoxic; also: % is scaled to controls: 0 for no effect and ±100 for the full control effect; nearly all actives have a fitted effect of over 60% in size
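Here the drug-naive KB-3-1 line serves as comparator for MDR sub-line selectivity; cells received compound titrations, 72 h at 37 °C, then CellTiter-Glo readout.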
MCF10A rerep – induces DNA re-replication in MCF 10a normal breast cells. MCF 10A DNA re-replication, Hoechst nuclear intensity, 48 h. Potency, µM (series often up to 46.1 µM), for the others: at the highest dose activity, positive = re-replication, most hits filed as activators. hit rate 2.9% among 350,000. AID 624296; also: % of control where 0% means no effect; nearly all actives have a fitted effect of over 50% in size
Starred values were filed as active, the others as inactive; i = inactive; ? = inconclusive; . = no result given; [ ] = another dose, or the depositor's remark. Most compounds without a hit are left out; they make up all but 6.7% or so of the library. Unless noted, calls follow the shape of the dose curve; as a rule, active = well fitted curve in the direction sought with a large enough effect; inconclusive = small, poorly fitted or top-dose-only effect, or another doubt; inactive = no such curve, though single readings can be large; an effect the other way counts as inactive or inconclusive. Potency is read from the fitted curve at half-maximal effect.

SMILES | KB-V1 cytotox | SW480 rerep | PINK1 expr mod | KB-3-1 cytotox | MCF10A rerep
COc1ccc(-c2csc(NC(=O)CCn3cnc4ccccc4c3=O)n2)cc1OC | 18.4µM* | -0.3% | 0.1%[38.3 µM] | i | -4.7%
CCCCC(=O)NC(c1ccccc1Cl)c1ccc2cccnc2c1O (configuration not stated) | ? | ? | 3.9% | ? | ?
S=C(NCCc1ccccc1)N1CCN(Cc2ccc(Cl)c(Cl)c2)CC1 | i | 12.8% | 3.0% | ? | -0.7%
O=C(CS(=O)(=O)c1nc(-c2ccc(Cl)cc2)cn1-c1ccccc1)Nc1cccc(Cl)c1 | 16.4µM* | . | 1.4% | 16.4µM* | .
O=C(NCc1nnnn1-c1ccc(Cl)cc1)C(=O)c1c[nH]c2ccccc12 | i | . | 1.6% | i | .
Cc1cc(=O)n2[nH]c(-c3ccc(C(C)(C)C)cc3)cc2n1 | 14.6µM* | 9.1% | 5.7%[38.3 µM] | ? | ?
COc1ccc2c(c1)nc(SCC(=O)c1ccc(Br)s1)n2C | ? | ? | . | i | 14.6µM*
CCCSc1nnc2n(-c3cccc(C)c3)c(=O)c3c4c(sc3n12)CCCC4 | 23.1µM* | . | 5.2% | ? | .
Cc1ccc(C)c(OCC(=O)Nc2ccncc2)c1 | i | 0.5% | -0.5% | ? | -1.1%
COc1ccc2oc(C(=O)OCC(=O)N3C(C)CCCC3C)c(C)c2c1 (configuration not stated) | i | 3.0% | 0.2% | i | 10.7%
Cc1ccc(OCC(=O)NNC(=O)C2CSC3(C)CCC(=O)N23)cc1C (configuration not stated) | i | -4.9% | 0.2% | i | 1.3%
CCN1C=C(Cc2ccccc2C)C2=C(C1)C(c1ccccc1C)C(C#N)=C(N)O2 (configuration not stated) | 20.6µM* | ? | 13.9% | ? | ?
O=C(Nc1ccccc1O)c1cc(S(=O)(=O)N2CCOCC2)ccc1Cl | ? | -4.7% | -2.0% | ? | -0.7%
CCC1SC2=NC(C)=C(C(=O)OC)C(c3ccc(C)cc3)N2C1=O (configuration not stated) | i | 1.1% | -1.0% | i | -1.7%
Cc1nnc(SCc2cc(=O)[nH]c(/N=C(\N)Nc3ccccc3)n2)s1 | ? | ? | 9.2% | ? | 18.4µM*
CC(=O)c1cccc(NC(=S)NC(=O)c2cccc(C)c2)c1 | 18.4µM* | -8.3% | 0.4% | ? | -0.8%
O=C(NCc1ccc(F)cc1)C1CCN(S(=O)(=O)N2CCCCC2)CC1 | i | -15.2% | ? | i | 4.6%
CC1Cc2ccccc2N1c1ncnc2nc[nH]c12 (configuration not stated) | i | -10.9% | -1.7% | 9.2µM* | 23.7%
CN(C)CCN1CCN(C2CN(Cc3cn(Cc4ccccc4C(F)(F)F)nn3)S(=O)(=O)C2)CC1 (configuration not stated) | i | . | 0.9% | i | .
COc1cc(=O)n2c(c1C(=O)N(C)Cc1nccs1)CCN(Cc1cccc(F)c1F)CC2 | . | . | 1.5% | . | .
COc1cccc(CSC(C(=O)O)c2ccccc2)c1 (configuration not stated) | i | . | 3.0% | i | .
Clc1ccc(CN2CCC(c3nc4ccc(Cl)cc4[nH]3)CC2)cc1 | 20.6µM* | ? | 0.3% | ? | ?
Cc1[nH]n2c(=O)cc(C(C)(C)C)nc2c1-c1ccccc1 | ? | ? | -1.2% | 7.31µM* | ?
CCC(=O)N1CCc2cc(S(=O)(=O)CCC(=O)N3CCN(c4ccccc4Cl)CC3)ccc21 | i | . | -0.2% | i | .
CC(=O)Oc1ccc(OC(C)=O)c(SCCCCCN2CCOCC2)c1 | i | ? | 6.2%[38.3 µM] | i | 4.11µM*
SMILES | KB-V1 cytotox | SW480 rerep | PINK1 expr mod | KB-3-1 cytotox | MCF10A rerep
CC(C)OCCCNC(=S)N1CCC(C(=O)c2ccc(F)cc2)CC1 | ? | . | 0.8% | ? | .
COc1ccc(NC(=O)Cn2c(=O)n(CCCC(=O)NCc3ccccc3OC)c(=O)c3ccccc32)cc1Cl | ? | . | 7.7% | i | .
CCOc1ccccc1OCCCC(=O)NNC(=O)c1nn(C)c(=O)c2ccccc12 | 23.1µM* | -6.7% | -1.0% | i | 1.8%
c1ccc(-c2cc3c(N4CCN(c5ccccc5)CC4)ncnc3s2)cc1 | ? | 4.3% | 0.1% | i | 11.6µM*
COc1ccc(C(=O)NNc2ncnc3c2cnn3-c2cccc(Cl)c2)cc1OC | i | . | -1.3% | i | .
N#Cc1ccc(C(=O)NC(=S)N2CCOCC2)cc1 | i | 4.5% | -0.8% | i | 0.5%
O=C1Cc2ccccc2C(c2ccc(Cl)cc2)N1 (configuration not stated) | i | -2.2% | 3.6% | i | ?
CN(C)c1ccc(C(=S)N2CCCC2)cc1Br | i | -0.1% | 4.5% | i | -0.6%
Cc1ccccc1Cn1nnc(-c2ccc(F)cc2)n1 | i | -3.2% | 0.2% | i | 3.4%
NC(=O)COc1ccccc1C(=O)Nc1ccccc1 | i | . | -0.7% | i | .
O=C(c1ccc(Br)cc1)c1cc([N+](=O)[O-])ccc1N1CCOCC1 | 4.61µM* | 0.581µM* | 4.0% | i | ?
CC(C)N1C(=O)/C(=C\c2nc3ccccc3c(=O)[nH]2)c2ccccc21 | i | ? | -0.3% | 18.4µM* | ?
O=C1C=CC2(C=C1)O[C@H](Cc1ccccc1)[C@@H](Cc1ccccc1)O2 | 16.4µM* | 0.92µM* | -5.7% | ? | ?
CCOc1ccc(CCN2C(=O)C(=O)N([C@@H](CC(C)C)CN3CCC[C@H]3CN3C(=O)C(=O)NC[C@@H]3CC(C)C)C[C@@H]2Cc2ccc(O)cc2)cc1 | i | . | -0.6% | ? | .
O=C(Nc1cccc(Cl)c1Cl)C1CC(=O)N(c2ccc(Br)cc2)C1 (configuration not stated) | i | 6.7% | ? | i | 5.8µM*
CCOC(=O)C(=O)c1csc(NC(=O)CCSc2ccc(C)cc2)n1 | i | 3.0% | 7.2% | i | 0.581µM*
CCCCCc1cc[n+](CC(=O)c2ccccc2)cc1 | i | . | -0.7% | i | .
COc1ccccc1CN1CCC2(CC1)CCN(S(C)(=O)=O)CC2 | . | . | -1.2% | . | .
Cc1cc(C)cc(N2C(N)=NC(N)=NC2c2ccccc2F)c1 (configuration not stated) | 16.4µM* | ? | 0.6% | ? | 3.7%
